Test results as given in PubChem BioAssay (EPA / NIEHS).
Calls of active or inactive are those of the source. How the source made its calls: active means hit-call score of the fitted dose curve at least 0.9, where 1 is the maximum; inactive means score below 0.9.

Assays:
[1] = CEETOX_H295R_PROG: CeeTox H295R High-throughput Steroidogenesis Assay for Progesterone (PROG) (AID 2283442); settings: actives raise or lower the signal;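 on AC50: human H295R adrenal cells primed with 10 µM forskolin before dosing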
Outline: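 H295R human adrenal cells were prestimulated with 10 uM forskolin for 48 h, then exposed to test chemical (0.1% DMSO final) for 48 h. Medium progesterone was MTBE-extracted and quantified by HPLC-MS/MS, with bidirectional fitting against DMSO.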

[2] = CEETOX_H295R_TESTO: CeeTox H295R High-throughput Steroidogenesis Assay for Testosterone (TESTO) (AID 2283457); settings: actives raise or lower the signal;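 on AC50: cells exposed to chemicals for 48 h before medium collection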
Outline: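 H295R human adrenal cells in DMEM/F12 with ITS+ and Nu-Serum, exposed to chemicals for 48 h. Testosterone in medium measured by MTBE extraction, reverse-phase HPLC-MS/MS; bidirectional fit versus DMSO baseline. MTT viability checked in same wells.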

[3] = CEETOX_H295R_DOC: CeeTox H295R High-throughput Steroidogenesis Assay for DOC (AID 2283439); settings: actives raise or lower the signal
Outline: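 Secreted DOC was quantified from H295R media by HPLC-MS/MS after 48 h chemical exposure following 48 h forskolin (10 uM) prestimulation. Values were fitted in both directions relative to DMSO, the negative control and baseline.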

[4] = read-out: Tumor necrosis factor receptor superfamily member 6 (Homo sapiens) (UniProt P25445); assay: LTEA_HepaRG_FAS: Life Technologies and Expression Analysis (LTEA) Assay for Fas cell surface death receptor (FAS) using HepaRG (AID 2283447); settings: mRNA level, 48 h; actives raise or lower the signal
Outline: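 Differentiated HepaRG cells in serum-free induction medium were exposed 48 h to 8 half-log concentrations up to 100 uM in 0.5% DMSO, in duplicate. FAS mRNA was measured by qRT-PCR normalised to ACTB, GAPDH and POLR2A; bidirectional fit versus DMSO.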

[5] = read-out: Fatty acid synthase (Homo sapiens) (UniProt P49327); assay: LTEA_HepaRG_FASN: Life Technologies and Expression Analysis (LTEA) Assay for Fatty Acid Synthase (FASN) using HepaRG (AID 2283448); settings: mRNA level, 48 h; actives raise or lower the signal
Outline: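 Transcript-level assay: HepaRG liver cells are treated for 48 h across an eight-point range topping at 100 uM, and FASN mRNA, normalized to three housekeeping genes, is compared with DMSO controls in both directions.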

[6] = read-out: Cyclin Dependent Kinase Inhibitor 1A (CDKN1A), CDKN1A (gene 1026); assay: LTEA_HepaRG_CDKN1A: Life Technologies and Expression Analysis (LTEA) Assay for Cyclin Dependent Kinase Inhibitor 1A (CDKN1A) using HepaRG (AID 2283450); settings: mRNA level, 48 h; actives raise or lower the signal
Outline: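 Differentiated human HepaRG cells, pre-cultured 48 h, were exposed in duplicate for 48 h in serum-free induction medium to eight half-log concentrations up to 100 uM (0.5% DMSO). CDKN1A mRNA was measured by qRT-PCR, normalized to ACTB/GAPDH/POLR2A, bidirectionally fitted versus DMSO.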

[7] = read-out: Cyclin D1 (CCND1), CCND1 (gene 595); assay: LTEA_HepaRG_CCND1: Life Technologies and Expression Analysis (LTEA) Assay for Cyclin D1 (CCND1) using HepaRG (AID 2283451); settings: mRNA level, 48 h; actives raise or lower the signal
Outline: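 Differentiated human HepaRG cells in serum-free induction medium were exposed 48 h to eight half-log concentrations up to 100 uM in 0.5% DMSO; mRNA quantified by TaqMan qRT-PCR, normalized to ACTB, GAPDH, POLR2A, fitted bidirectionally versus DMSO.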

[8] = read-out: catalase (CAT), CAT (gene 847); assay: LTEA_HepaRG_CAT: Life Technologies and Expression Analysis (LTEA) Assay for catalase (CAT) using HepaRG (AID 2283452); settings: mRNA level, 48 h; actives raise or lower the signal
Outline: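 HepaRG cells in serum-free induction medium, 0.5% DMSO vehicle, exposed 48 h in duplicate over 8 half-log concentrations from 100 uM. CAT mRNA measured by qRT-PCR, normalized to ACTB, GAPDH, POLR2A; bidirectional fit versus DMSO.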

[9] = read-out: flavin-containing dimethylaniline monooxygenases 3 (FMO3), FMO3 (gene 2328); assay: LTEA_HepaRG_FMO3: Life Technologies and Expression Analysis (LTEA) Assay for flavin-containing dimethylaniline monooxygenases 3 (FMO3) using HepaRG (AID 2283453); settings: mRNA level, 48 h; actives raise or lower the signal
Outline: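 HepaRG, 48 h exposure, 8-pt half-log series from 100 uM, 0.5% DMSO vehicle, duplicates; FMO3 transcript by Fluidigm TaqMan qRT-PCR, housekeeping-normalized; gain/loss fit vs DMSO.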

[10] = read-out: Cytochrome P450 (CYP1A1), CYP1A1 (gene 1543); assay: LTEA_HepaRG_CYP1A1: Life Technologies and Expression Analysis (LTEA) Assay for Cytochrome P450 (CYP1A1) using HepaRG (AID 2283454); settings: mRNA level, 48 h; actives raise or lower the signal
Outline: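 Differentiated HepaRG cells in serum-free induction medium were exposed in duplicate for 48 h to eight half-log concentrations up to 100 uM in 0.5% DMSO. CYP1A1 mRNA was quantified by TaqMan qRT-PCR, normalized to ACTB, GAPDH and POLR2A.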

[11] = read-out: CFLAR gene, CFLAR (gene 8837); assay: LTEA_HepaRG_CFLAR: Life Technologies and Expression Analysis (LTEA) Assay for CFLAR gene using HepaRG (AID 2283455); settings: mRNA level, 48 h; actives raise or lower the signal
Outline: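 Differentiated HepaRG cells in serum-free induction medium were exposed 48 h in duplicate to eight half-log concentrations up to 100 uM in 0.5% DMSO; mRNA measured by TaqMan qRT-PCR, normalized to ACTB, GAPDH, POLR2A; bidirectional fitting versus DMSO.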

[12] = read-out: Forkhead box O1 (FOXO1), FOXO1 (gene 2308); assay: LTEA_HepaRG_FOXO1: Life Technologies and Expression Analysis (LTEA) Assay for Forkhead box O1 (FOXO1) using HepaRG (AID 2283456); settings: mRNA level, 48 h; actives raise or lower the signal
Outline: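 Differentiated HepaRG cells, in serum-free induction medium with 0.5% DMSO, exposed 48 h in duplicate to 8-point half-log series from 100 uM. FOXO1 mRNA measured by TaqMan qRT-PCR, normalized to ACTB, GAPDH, POLR2A; bidirectional fit versus DMSO.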

[13] = read-out: growth arrest and DNA damage 45 (GADD45A), GADD45A (gene 1647); assay: LTEA_HepaRG_GADD45A: Life Technologies and Expression Analysis (LTEA) Assay for growth arrest and DNA damage 45 (GADD45A) using HepaRG (AID 2283458); settings: mRNA level, 48 h; actives raise or lower the signal
Outline: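 Human HepaRG liver cells are treated in duplicate for 48 h with chemicals in 0.5% DMSO, highest concentration 100 uM. Expression is read by qRT-PCR and analyzed in both directions against vehicle.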

[14] = read-out: Forkhead box O3 (FOXO3), FOXO3 (gene 2309); assay: LTEA_HepaRG_FOXO3: Life Technologies and Expression Analysis (LTEA) Assay for Forkhead box O3 (FOXO3) using HepaRG (AID 2283459); settings: mRNA level, 48 h; actives raise or lower the signal
Outline: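 Differentiated human HepaRG cells, 48 h post-plating, exposed in duplicate for 48 h in serum-free induction medium; 8-point half-log series from 100 uM in 0.5% DMSO. FOXO3 mRNA by TaqMan qRT-PCR, normalized to ACTB/GAPDH/POLR2A; bidirectional fit versus DMSO.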

[15] = read-out: ABC Transporter (ABCB1), ABCB1 (gene 5243); assay: LTEA_HepaRG_ABCB1: Life Technologies and Expression Analysis (LTEA) Assay for ABC Transporter (ABCB1) using HepaRG (AID 2283460); settings: mRNA level, 48 h; actives raise or lower the signal
Outline: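 HepaRG cells exposed in duplicate for 48 h in serum-free induction medium to eight half-log concentrations up to 100 uM in 0.5% DMSO. ABCB1 mRNA quantified by qRT-PCR, normalised to ACTB, GAPDH and POLR2A; fitted bidirectionally versus DMSO.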

[16] = read-out: growth arrest and DNA damage 45 (GADD45B), GADD45B (gene 4616); assay: LTEA_HepaRG_GADD45B: Life Technologies and Expression Analysis (LTEA) Assay for growth arrest and DNA damage 45 (GADD45B) using HepaRG (AID 2283461); settings: mRNA level, 48 h; actives raise or lower the signal
Outline: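 Differentiated HepaRG cells, plated 48 h then switched to serum-free induction medium, were exposed 48 h in duplicate to eight half-log concentrations from 100 uM in 0.5% DMSO; mRNA quantified by qRT-PCR, normalized to ACTB/GAPDH/POLR2A, bidirectional fit versus DMSO.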

[17] = read-out: ABC Transporter (ABCC3), ABCC3 (gene 8714); assay: LTEA_HepaRG_ABCC3: Life Technologies and Expression Analysis (LTEA) Assay for ABC Transporter (ABCC3) using HepaRG (AID 2283462); settings: mRNA level, 48 h; actives raise or lower the signal
Outline: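 HepaRG cells in serum-free induction medium were exposed for 48 h in duplicate to 8-point half-log concentrations topping at 100 uM in 0.5% DMSO. ABCC3 mRNA was measured by qRT-PCR normalized to ACTB, GAPDH and POLR2A, with bidirectional fitting versus DMSO.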

[18] = read-out: ABC Transporter (ABCB11), ABCB11 (gene 8647); assay: LTEA_HepaRG_ABCB11: Life Technologies and Expression Analysis (LTEA) Assay for ABC Transporter (ABCB11) using HepaRG (AID 2283463); settings: mRNA level, 48 h; actives raise or lower the signal
Outline: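 Differentiated human HepaRG cells in serum-free induction medium, dosed in duplicate for 48 h. Eight-point half-log series from 100 uM in 0.5% DMSO; ABCB11 mRNA by qRT-PCR, normalized to ACTB, GAPDH, POLR2A, fitted bidirectionally versus DMSO.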

Chain of Fatty acid synthase (Homo sapiens) (P49327 whole entry, looked up): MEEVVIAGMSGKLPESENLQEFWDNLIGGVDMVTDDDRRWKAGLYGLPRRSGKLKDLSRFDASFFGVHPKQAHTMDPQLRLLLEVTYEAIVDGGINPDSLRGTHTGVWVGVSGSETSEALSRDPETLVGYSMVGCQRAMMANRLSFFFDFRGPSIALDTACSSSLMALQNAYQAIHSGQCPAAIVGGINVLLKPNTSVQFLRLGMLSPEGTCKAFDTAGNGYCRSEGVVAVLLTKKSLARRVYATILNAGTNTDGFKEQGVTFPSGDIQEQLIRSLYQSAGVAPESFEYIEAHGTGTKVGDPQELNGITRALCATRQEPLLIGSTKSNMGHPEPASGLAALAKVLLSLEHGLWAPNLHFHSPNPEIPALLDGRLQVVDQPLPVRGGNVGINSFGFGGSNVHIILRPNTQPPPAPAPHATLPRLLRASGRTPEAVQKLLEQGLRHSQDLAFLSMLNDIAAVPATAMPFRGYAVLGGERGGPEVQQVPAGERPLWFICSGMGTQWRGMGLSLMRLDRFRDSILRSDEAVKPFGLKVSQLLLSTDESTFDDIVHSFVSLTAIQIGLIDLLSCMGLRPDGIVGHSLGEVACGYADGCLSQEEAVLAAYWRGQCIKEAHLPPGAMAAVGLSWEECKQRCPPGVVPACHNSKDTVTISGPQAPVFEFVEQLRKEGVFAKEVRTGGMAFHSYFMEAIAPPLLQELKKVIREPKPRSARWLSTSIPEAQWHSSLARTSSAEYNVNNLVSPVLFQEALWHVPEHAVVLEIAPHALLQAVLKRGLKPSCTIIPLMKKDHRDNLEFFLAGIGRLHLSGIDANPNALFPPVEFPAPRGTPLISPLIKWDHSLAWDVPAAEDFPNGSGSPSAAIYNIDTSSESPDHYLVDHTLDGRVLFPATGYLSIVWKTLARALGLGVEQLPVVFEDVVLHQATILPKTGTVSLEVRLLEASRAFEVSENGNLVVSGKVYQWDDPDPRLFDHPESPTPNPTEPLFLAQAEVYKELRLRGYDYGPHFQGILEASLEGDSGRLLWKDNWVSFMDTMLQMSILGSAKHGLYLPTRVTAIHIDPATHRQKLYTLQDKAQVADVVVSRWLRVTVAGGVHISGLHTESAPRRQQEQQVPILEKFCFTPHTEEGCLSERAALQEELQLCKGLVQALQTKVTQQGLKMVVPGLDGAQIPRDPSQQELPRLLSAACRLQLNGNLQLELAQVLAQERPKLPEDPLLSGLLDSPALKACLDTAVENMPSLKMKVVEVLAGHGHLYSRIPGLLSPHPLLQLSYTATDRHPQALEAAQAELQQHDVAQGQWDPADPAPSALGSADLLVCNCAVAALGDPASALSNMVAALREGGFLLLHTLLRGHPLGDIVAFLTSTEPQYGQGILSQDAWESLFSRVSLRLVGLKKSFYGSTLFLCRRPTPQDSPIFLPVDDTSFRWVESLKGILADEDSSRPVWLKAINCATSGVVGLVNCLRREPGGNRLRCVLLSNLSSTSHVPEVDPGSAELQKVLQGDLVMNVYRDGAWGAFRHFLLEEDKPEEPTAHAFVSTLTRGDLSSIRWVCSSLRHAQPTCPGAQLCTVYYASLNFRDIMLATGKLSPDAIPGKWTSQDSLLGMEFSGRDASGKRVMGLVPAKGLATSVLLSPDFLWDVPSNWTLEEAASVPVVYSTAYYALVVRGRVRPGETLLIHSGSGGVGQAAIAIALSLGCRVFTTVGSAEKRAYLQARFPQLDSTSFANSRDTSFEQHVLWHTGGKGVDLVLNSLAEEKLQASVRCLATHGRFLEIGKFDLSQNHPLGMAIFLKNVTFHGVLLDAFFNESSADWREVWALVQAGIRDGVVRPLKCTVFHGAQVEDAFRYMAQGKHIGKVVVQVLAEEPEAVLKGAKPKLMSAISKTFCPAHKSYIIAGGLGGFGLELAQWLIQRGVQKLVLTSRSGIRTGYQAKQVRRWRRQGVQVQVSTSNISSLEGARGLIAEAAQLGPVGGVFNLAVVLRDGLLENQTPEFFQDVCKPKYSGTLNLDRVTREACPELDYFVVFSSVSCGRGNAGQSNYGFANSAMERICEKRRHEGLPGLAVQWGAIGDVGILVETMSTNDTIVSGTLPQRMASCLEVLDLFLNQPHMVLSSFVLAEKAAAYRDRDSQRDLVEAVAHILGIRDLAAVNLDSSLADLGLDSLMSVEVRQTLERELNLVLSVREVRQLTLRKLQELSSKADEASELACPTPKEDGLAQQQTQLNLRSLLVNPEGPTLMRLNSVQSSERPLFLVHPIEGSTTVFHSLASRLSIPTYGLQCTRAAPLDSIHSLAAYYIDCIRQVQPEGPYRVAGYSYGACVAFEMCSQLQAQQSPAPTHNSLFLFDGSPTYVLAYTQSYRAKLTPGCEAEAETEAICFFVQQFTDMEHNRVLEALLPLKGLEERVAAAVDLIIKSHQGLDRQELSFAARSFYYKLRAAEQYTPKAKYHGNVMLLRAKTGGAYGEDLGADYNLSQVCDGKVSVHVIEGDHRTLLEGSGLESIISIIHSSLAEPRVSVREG

In the case of `OCc1cccc(Oc2ccccc2)c1`, the outcome [1] is reported as “inactive” and the AC50 [2] is reported as 50 µM (active).

For `CC=Cc1ccc(OCC)c(O)c1`, the outcome [3] was “inactive” and the AC50 [1] was 20.7 µM (active).

For `COCCc1ccc(OCC(O)CNC(C)C)cc1` (centres undefined), the outcome [3] was “inactive” and the outcome [1] was “inactive”.

With `COc1ccc(CCN2CCC(Nc3nc4ccccc4n3Cc3ccc(F)cc3)CC2)cc1` the AC50 [3] was 1.52 µM (active) and the AC50 [1] was 0.789 µM (active).

In the case of `CCCCCCCCN1CCCC1=O`, the outcome [3] is reported as “inactive” and the outcome [1] is reported as “inactive”.

In the case of `CC1(C)C(=O)N(Cl)C(=O)N1Br`, the outcome [3] is reported as “inactive” and the outcome [1] is reported as “inactive”.

In the case of `CS(=O)(=O)OCCCCOS(C)(=O)=O`, the outcome [4] is reported as “inactive”, the outcome [5] is reported as “inactive” and the outcome [6] is reported as “inactive”. For the same compound, the outcome [7] was “inactive”, the outcome [8] was “inactive” and the outcome [9] was “inactive”. For the same compound, the outcome [10] was “inactive”, the outcome [11] was “inactive” and the outcome [12] was “inactive”. For the same compound, the outcome [13] was “inactive”, the outcome [14] was “inactive” and the outcome [15] was “inactive”. The outcome [16] was “inactive”, the outcome [17] was “inactive” and the outcome [18] was “inactive”.

With `Cc1cc(=O)oc2cc(N(C)C)ccc12` the outcome [3] was “inactive” and the outcome [1] was “inactive”.

With `COc1ccc(N=Nc2cc(C)c(N=Nc3ccc(S(=O)(=O)O)cc3)cc2OC)cc1` the outcome [3] was “inactive” and the AC50 [1] was 50 µM (active).

With `CCOC(=O)[C@@H](C)Oc1ccc(Oc2nc3ccc(Cl)cc3o2)cc1` the AC50 [3] was 22.8 µM (active), the AC50 [1] was 25.7 µM (active) and the outcome [2] was “inactive”.

For `C=C1CC[C@H](O)C/C1=C/C=C1\CCC[C@]2(C)[C@@H]([C@H](C)/C=C/[C@H](C)C(C)C)CC[C@@H]12`, the AC50 [3] was 87.2 µM (active) and the AC50 [1] was 84.3 µM (active).

In the case of `Nc1ccc(N)c2c1C(=O)c1ccccc1C2=O`, the AC50 [3] is reported as 4.43 µM (active), the outcome [1] is reported as “inactive” and the outcome [2] is reported as “inactive”.

In the case of `BrCc1cccc(Oc2ccccc2)c1`, the outcome [3] is reported as “inactive”, the outcome [1] is reported as “inactive” and the AC50 [2] is reported as 34.5 µM (active).

For `CC(CN=Cc1ccccc1O)N=Cc1ccccc1O` (centres undefined), the AC50 [3] was 1.7 µM (active) and the outcome [1] was “inactive”.
